Screens (PubChem BioAssay)
The list is not random: actives were taken first. Their share in the collection is about 3.7%.
BoNT F protease = blocks Botulinum neurotoxin F light chain protease. actives 0.22% (n = 360,000). inhibition, % at 10 µM. Multiplex microsphere protease cleavage assay, flow cytometry. AID 588497; in the data active means inhibition above about 35%, passing the limit was not always enough; inconclusive means no clear call, values can overlap the other calls; further: plate controls were buffer without enzyme for full effect and enzyme alone for no effect
Anthrax LF inh2 = anthrax lethal factor protease inhibition | actives 0.12% (n = 360,000) | multiplex microsphere protease cleavage assay, LF | AID 588501 | P15917 | inhibition, % at 10 µM; further: plate controls were buffer without enzyme for full effect and enzyme alone for no effect
MazEF act = MazEF (E. coli) toxin RNase activation | AID 504720 | activation, % at 20 µM | FAM/BHQ RNA-DNA oligo cleavage fluorescence, 5 h | actives 0.32% (n = 350,000) | P0AE70; in the data active means activation above about 50%
Target sequence (P0AE70 whole entry, looked up): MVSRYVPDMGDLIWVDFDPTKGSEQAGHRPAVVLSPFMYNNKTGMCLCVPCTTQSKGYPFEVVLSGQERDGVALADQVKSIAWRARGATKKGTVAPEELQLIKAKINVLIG
Bead autofluor = counter-screen for toxin protease inhibitors: compound fluorescence; compound autofluorescence counterscreen, microsphere flow cytometry; active compounds read high; fluorescence intensity (concentration not given with the values); actives 3.1% (n = 360,000); AID 624483; in the data active means fluorescence intensity above about 16000; inconclusive means no clear call, values can overlap the other calls
BoNT-A LC inh2 = inhibitors of Botulinum neurotoxin A light chain protease | multiplex microsphere protease substrate cleavage, flow cytometry | inhibition, % at 10 µM | actives 0.17% (n = 360,000) | AID 588499; further: plate controls were buffer without enzyme for full effect and enzyme alone for no effect
Numbers without * were called inactive. Unless noted, no stated cut-off is given here; in the data, active means inhibition above about 30%; inconclusive means no clear call, values can overlap the other calls; inactive means below that.

Results for CSc1ccccc1-n1nnnc1SCc1ccccc1 ?
BoNT F protease: -7; Anthrax LF inh2: -5; MazEF act: -11; Bead autofluor: 23954*; BoNT-A LC inh2: inconclusive

What do the screens show for `COc1cc(S(=O)(=O)N(Cc2ccccc2)CC2CCCO2)ccc1-n1cnnn1` (stereo not given)?
BoNT F protease: 0; Anthrax LF inh2: -3; MazEF act: 8; Bead autofluor: 4500; BoNT-A LC inh2: -1

Results for CN1CCN(C(=O)c2cccc(COc3cc(Cl)ccc3Cl)c2)CC1 ?
BoNT F protease: -2; Anthrax LF inh2: -1; MazEF act: 3; Bead autofluor: 22814*; BoNT-A LC inh2: -2

How did O=C(CSc1ccc(-c2ccc(F)cc2)nn1)N1CCCCC1 do in these assays?
BoNT F protease: -1; Anthrax LF inh2: 1; MazEF act: -4; Bead autofluor: 10605; BoNT-A LC inh2: 0

Results for C=CCn1c(Cc2cccs2)nnc1SCC(=O)c1ccc2ccccc2c1 ?
BoNT F protease: 0; Anthrax LF inh2: -1; MazEF act: 1; Bead autofluor: 23327*; BoNT-A LC inh2: inconclusive

What do the screens show for `CC(C(=O)c1ccc(Br)cc1)[n+]1cccc2ccccc21` (stereo not given)?
BoNT F protease: inconclusive; Anthrax LF inh2: -8; MazEF act: -66; Bead autofluor: 16961*; BoNT-A LC inh2: -4

Results for O=S(=O)(Cc1ccccc1)N1CCC(c2nc(-c3cccs3)no2)CC1 ?
BoNT F protease: 8; Anthrax LF inh2: -6; MazEF act: -1; Bead autofluor: 18652*; BoNT-A LC inh2: inconclusive

Results for CCOc1cc(N2CCOCC2)c(OCC)cc1NC(=O)CSc1ncccc1C(=O)O ?
BoNT F protease: -4; Anthrax LF inh2: -1; MazEF act: -2; Bead autofluor: 3809; BoNT-A LC inh2: -1

Results for C/C=C/c1ccc2c(c1)O[C@H](CN(C)C(=O)NC1CCCC1)[C@H](C)CN([C@H](C)CO)S2(=O)=O ?
BoNT F protease: -3; Anthrax LF inh2: -4; MazEF act: 1; Bead autofluor: 3081; BoNT-A LC inh2: 0

Results for CCCOc1ccc(-c2nc(=S)[nH][nH]2)cc1 ?
BoNT F protease: -1; Anthrax LF inh2: -3; MazEF act: 6; Bead autofluor: 22693*; BoNT-A LC inh2: inconclusive

What do the screens show for `N#CC1=C(N)Oc2cc(O)ccc2C1c1ccccc1` (stereo not given)?
BoNT F protease: 0; Anthrax LF inh2: 0; MazEF act: 4; Bead autofluor: 21140*; BoNT-A LC inh2: 1

Results for CCCN(C(=O)CSCC(=O)Nc1ccc(OC)cc1)c1c(N)n(Cc2ccccc2)c(=O)[nH]c1=O ?
BoNT F protease: 9; Anthrax LF inh2: -3; MazEF act: -8; Bead autofluor: 4292; BoNT-A LC inh2: 3

What do the screens show for `O=C(CSc1ncccn1)Nc1ccccc1`?
BoNT F protease: 2; Anthrax LF inh2: 3; MazEF act: -7; Bead autofluor: 20507*; BoNT-A LC inh2: inconclusive

Results for O=C(CCN1CCOCC1)NNC(=O)c1ccc(Cl)c([N+](=O)[O-])c1 ?
BoNT F protease: 1; Anthrax LF inh2: 1; MazEF act: 3; Bead autofluor: 4165; BoNT-A LC inh2: 0

Results for CCC1(C)NC(=O)N(CC(=O)NCC(=O)Nc2c(C)cc(C)cc2C)C1=O (stereo not given) ?
BoNT F protease: 2; Anthrax LF inh2: -2; MazEF act: -5; Bead autofluor: 6350; BoNT-A LC inh2: -1

What do the screens show for `CCOc1ccc(C(=O)Nc2cccc(C(=O)O)c2C)cc1Cl`?
BoNT F protease: -9; Anthrax LF inh2: 1; MazEF act: 2; Bead autofluor: 2536; BoNT-A LC inh2: -1

What do the screens show for `Cc1cc(-c2nc3ccccc3s2)ccc1N`?
BoNT F protease: -9; Anthrax LF inh2: -4; MazEF act: 9; Bead autofluor: 3699; BoNT-A LC inh2: 0

Results for O=C(O)CCCC(=O)Nc1nc2n(n1)C(c1ccc(F)cc1)CC(c1ccc(Cl)cc1)N2 (stereo not given) ?
BoNT F protease: 7; Anthrax LF inh2: 1; MazEF act: -4; Bead autofluor: 21330*; BoNT-A LC inh2: 4

What do the screens show for `Cc1ccc(-c2nnc(SCC(=O)NNC(=O)COc3cccc(C)c3)n2C)cc1`?
BoNT F protease: 1; Anthrax LF inh2: 2; MazEF act: 3; Bead autofluor: 22497*; BoNT-A LC inh2: 0

How did COc1ccc(-c2nc3cc(NC(=O)Cc4ccc(OC)c(OC)c4)ccc3o2)cc1 do in these assays?
BoNT F protease: -3; Anthrax LF inh2: -3; MazEF act: 11; Bead autofluor: 16446*; BoNT-A LC inh2: -1

Results for CC(=O)c1ccc(NC(=O)C2CC(c3ccc(F)cc3)=NO2)cc1 (stereo not given) ?
BoNT F protease: -3; Anthrax LF inh2: -2; MazEF act: 5; Bead autofluor: 23509*; BoNT-A LC inh2: -1

What do the screens show for `COc1ccc(S(=O)(=O)N2CCOC2CNC(=O)C(=O)NCc2ccccn2)cc1C` (stereo not given)?
BoNT F protease: -4; Anthrax LF inh2: 5; MazEF act: 6; Bead autofluor: 5966; BoNT-A LC inh2: 1

Results for CC1(C)CC(=O)C2=C(C1)N(Cc1ccccc1)C(=O)C2(NC(=O)C(C)(C)C)C(F)(F)F (stereo not given) ?
BoNT F protease: -5; Anthrax LF inh2: -2; MazEF act: -7; Bead autofluor: 24235*; BoNT-A LC inh2: -2

What do the screens show for `COc1cc2c(cc1NS(=O)(=O)N1CCCCC1)oc1ccccc12`?
BoNT F protease: -5; Anthrax LF inh2: -6; MazEF act: -6; Bead autofluor: 23461*; BoNT-A LC inh2: -4

What do the screens show for `CCOC(=O)Cn1c(S(=O)(=O)Cc2ccc(F)cc2)nc(-c2ccccc2)c1-c1ccccc1`?
BoNT F protease: 0; Anthrax LF inh2: -1; MazEF act: 9; Bead autofluor: 16161*; BoNT-A LC inh2: inconclusive

Results for COc1ccc(C(=O)N2CCN(c3ccc(N4CCOCC4)nn3)CC2)cc1OC ?
BoNT F protease: -4; Anthrax LF inh2: -1; MazEF act: 4; Bead autofluor: 6154; BoNT-A LC inh2: 1

How did COc1ccc(Cl)cc1N(CC(=O)Nc1ccccc1SC)S(C)(=O)=O do in these assays?
BoNT F protease: 0; Anthrax LF inh2: 2; MazEF act: -1; Bead autofluor: 19767*; BoNT-A LC inh2: inconclusive

How did COC(=O)c1ccc(CSc2nc3ccccc3c(=O)n2N)cc1 do in these assays?
BoNT F protease: 6; Anthrax LF inh2: -6; MazEF act: 4; Bead autofluor: 3354; BoNT-A LC inh2: 1

How did COc1cc(OC)cc(C(=O)Nc2cccc(C(C)=O)c2)c1 do in these assays?
BoNT F protease: -1; Anthrax LF inh2: -3; MazEF act: 11; Bead autofluor: 22501*; BoNT-A LC inh2: 1

How did CCc1c(C)nc2ncnn2c1N1CCCC(C(=O)NCc2ccc3c(c2)OCO3)C1 (stereo not given) do in these assays?
BoNT F protease: 2; Anthrax LF inh2: -6; MazEF act: -2; Bead autofluor: 22326*; BoNT-A LC inh2: 2

What do the screens show for `CCN1CCN(C(=S)c2ccc(OCC(=O)NCc3ccccc3)cc2)CC1`?
BoNT F protease: -5; Anthrax LF inh2: -4; MazEF act: 5; Bead autofluor: 4657; BoNT-A LC inh2: 0

How did C=CCn1c(SCC(=O)Nc2ccc3c(c2)OCO3)nnc1-c1ccccc1 do in these assays?
BoNT F protease: 2; Anthrax LF inh2: -1; MazEF act: 0; Bead autofluor: 3769; BoNT-A LC inh2: -1
